Activity calls are given as the source filed them. Rule for the calls: active = hit-call score of the fitted dose curve at least 0.9, where 1 is the maximum; inactive = score below 0.9.
Key:
Conditions in all cases: mRNA level, 48 h; actives raise or lower the signal
[1] = read-out: Forkhead box O3 (FOXO3), FOXO3 (gene 2309); assay: LTEA_HepaRG_FOXO3: Life Technologies and Expression Analysis (LTEA) Assay for Forkhead box O3 (FOXO3) using HepaRG (AID 2283459)
Outline: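 FOXO3 transcript measured by qRT-PCR (normalized to ACTB, GAPDH, POLR2A) after 48 h exposure of HepaRG cells in serum-free induction medium. Duplicates, eight half-log concentrations up to 100 uM, 0.5% DMSO; gain or loss fitted against DMSO.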

[2] = read-out: ABC Transporter (ABCB1), ABCB1 (gene 5243); assay: LTEA_HepaRG_ABCB1: Life Technologies and Expression Analysis (LTEA) Assay for ABC Transporter (ABCB1) using HepaRG (AID 2283460)
Outline: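 ABCB1 transcript level measured by TaqMan qRT-PCR against three housekeeping genes after 48 h chemical exposure of differentiated HepaRG cells. Top concentration 100 uM, half-log steps, eight points, 0.5% DMSO vehicle; bidirectional fit relative to DMSO.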

[3] = read-out: growth arrest and DNA damage 45 (GADD45B), GADD45B (gene 4616); assay: LTEA_HepaRG_GADD45B: Life Technologies and Expression Analysis (LTEA) Assay for growth arrest and DNA damage 45 (GADD45B) using HepaRG (AID 2283461)
Outline: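 qRT-PCR read-out (Fluidigm TaqMan, housekeeping-normalized) of mRNA change in human HepaRG cells after 48 h chemical exposure; 8-point curve, top 100 uM, half-log steps, 0.5% DMSO vehicle; gain or loss fitted relative to DMSO baseline.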

[4] = read-out: ABC Transporter (ABCC3), ABCC3 (gene 8714); assay: LTEA_HepaRG_ABCC3: Life Technologies and Expression Analysis (LTEA) Assay for ABC Transporter (ABCC3) using HepaRG (AID 2283462)
Outline: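 qRT-PCR read-out of ABCC3 transcript, normalized to three housekeeping genes (ACTB, GAPDH, POLR2A), after 48 h chemical exposure of human HepaRG cells. Eight half-log concentrations, highest 100 uM, in 0.5% DMSO; gain or loss fitted relative to DMSO baseline.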

[5] = read-out: ABC Transporter (ABCB11), ABCB11 (gene 8647); assay: LTEA_HepaRG_ABCB11: Life Technologies and Expression Analysis (LTEA) Assay for ABC Transporter (ABCB11) using HepaRG (AID 2283463)
Outline: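 ABCB11 transcript levels quantified by TaqMan qRT-PCR against three housekeeping genes after 48 h chemical exposure of HepaRG cultures. Concentrations up to 100 uM in half-log steps, 0.5% DMSO vehicle; both induction and suppression scored.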

[6] = read-out: ABC Transporter (ABCC2), ABCC2 (gene 1244); assay: LTEA_HepaRG_ABCC2: Life Technologies and Expression Analysis (LTEA) Assay for ABC Transporter (ABCC2) using HepaRG (AID 2283464)
Outline: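 qRT-PCR (TaqMan, Fluidigm array) read-out of ABCC2 mRNA, normalized to three housekeeping genes. Differentiated HepaRG cells were treated 48 h in serum-free induction medium with 8-point half-log series from 100 uM in 0.5% DMSO; curves fitted bidirectionally relative to DMSO.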

[7] = read-out: Broad substrate specificity ATP-binding cassette transporter ABCG2 (Homo sapiens) (UniProt Q9UNQ0); assay: LTEA_HepaRG_ABCG2: Life Technologies and Expression Analysis (LTEA) Assay for ABC Transporter (ABCG2) using HepaRG (AID 2283465)
Outline: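 ABCG2 transcript was quantified by TaqMan qRT-PCR against three housekeeping genes in HepaRG cells. Cells were treated in duplicate for 48 h across an 8-point half-log series up to 100 uM, with 0.5% DMSO vehicle. Gain or loss versus DMSO was fit.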

[8] = read-out: ATP-citrate lyase (ACLY), ACLY (gene 47); assay: LTEA_HepaRG_ACLY: Life Technologies and Expression Analysis (LTEA) Assay for ATP-citrate lyase (ACLY) using HepaRG (AID 2283466)
Outline: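 ACLY mRNA quantified by qRT-PCR on Fluidigm arrays against three housekeeping genes, after 48 h chemical treatment of HepaRG cells (top concentration 100 uM, half-log steps, 0.5% DMSO vehicle). Up- or down-regulation fitted relative to DMSO.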

[9] = read-out: Peroxisomal acyl-coenzyme A oxidase 1 (ACOX1) gene, ACOX1 (gene 51); assay: LTEA_HepaRG_ACOX1: Life Technologies and Expression Analysis (LTEA) Assay for Peroxisomal acyl-coenzyme A oxidase 1 (ACOX1) gene using HepaRG (AID 2283467)
Outline: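 ACOX1 transcript levels were quantified by TaqMan qRT-PCR against three housekeeping genes after 48 h chemical exposure of differentiated human HepaRG cells. Exposure used eight half-log steps topping at 100 uM, 0.5% DMSO vehicle, in duplicate. Bidirectional curve fits were made relative to DMSO.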

[10] = read-out: Alkaline Phosphatase, Placental (ALPP) gene, ALPP (gene 250); assay: LTEA_HepaRG_ALPP: Life Technologies and Expression Analysis (LTEA) Assay for Alkaline Phosphatase, Placental (ALPP) gene using HepaRG (AID 2283468);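 for AC50: differentiated human HepaRG liver cells in serum-free induction medium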
Outline: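 qRT-PCR readout of ALPP mRNA (Fluidigm TaqMan), normalized to ACTB/GAPDH/POLR2A, after 48 h chemical exposure of HepaRG cells; 8-point half-log series, top 100 uM, 0.5% DMSO vehicle. Bidirectional curve fit versus DMSO baseline.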

[11] = read-out: Bcl-2 (BAD) gene, BAD (gene 572); assay: LTEA_HepaRG_BAD: Life Technologies and Expression Analysis (LTEA) Assay for Bcl-2 (BAD) gene using HepaRG (AID 2283469)
Outline: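 Read-out: qRT-PCR of BAD mRNA, normalized to three housekeeping genes. Human HepaRG cultures got 48 h chemical exposure in 0.5% DMSO, duplicate eight-point half-log series topping at 100 uM. Gain or loss of signal fitted versus DMSO vehicle.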

[12] = read-out: Bcl-2 (BAX) gene, BAX (gene 581); assay: LTEA_HepaRG_BAX: Life Technologies and Expression Analysis (LTEA) Assay for Bcl-2 (BAX) gene using HepaRG (AID 2283470)
Outline: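 qRT-PCR read-out of BAX mRNA, normalized to three housekeeping genes, after 48 h chemical exposure of human HepaRG cells in serum-free induction medium; eight-point half-log series, top 100 uM, 0.5% DMSO vehicle; bidirectional fit versus DMSO.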

[13] = read-out: adenosine kinase (ADK) gene, ADK (gene 132); assay: LTEA_HepaRG_ADK: Life Technologies and Expression Analysis (LTEA) Assay for adenosine kinase (ADK) gene using HepaRG (AID 2283471)
Outline: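 Following 48 h exposure of HepaRG cells in 0.5% DMSO (top concentration 100 uM, duplicate wells), ADK mRNA induction or suppression was measured by qRT-PCR, normalised to ACTB/GAPDH/POLR2A, and fitted bidirectionally relative to vehicle.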

[14] = read-out: Alpha-fetoprotein (AFP) gene, AFP (gene 174); assay: LTEA_HepaRG_AFP: Life Technologies and Expression Analysis (LTEA) Assay for Alpha-fetoprotein (AFP) gene using HepaRG (AID 2283472)
Outline: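 qRT-PCR (Fluidigm TaqMan) readout of AFP transcript, normalized to three housekeeping genes, fitted bidirectionally against 0.5% DMSO baseline. HepaRG cells received chemicals for 48 h in serum-free induction medium, top concentration 100 uM, half-log steps.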

BCL2L11 (gene 10018) = assay: LTEA_HepaRG_BCL2L11: Life Technologies and Expression Analysis (LTEA) Assay for Bcl-2 (BCL2L11) gene using HepaRG (AID 2283473)
Outline: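 HepaRG, 48 h exposure, 8-pt half-log series from 100 uM in 0.5% DMSO, duplicates; qRT-PCR (Fluidigm TaqMan) for BCL2L11, housekeeping-normalized; bidirectional curve fit relative to DMSO baseline.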

[15] = read-out: Apolipoprotein A-V (APOA5) gene, APOA5 (gene 116519); assay: LTEA_HepaRG_APOA5: Life Technologies and Expression Analysis (LTEA) Assay for Apolipoprotein A-V (APOA5) gene using HepaRG (AID 2283474)
Outline: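 HepaRG, 48 h chemical exposure in serum-free induction medium, 8-pt half-log series (top 100 uM), 0.5% DMSO vehicle, duplicates. Readout: APOA5 mRNA by qRT-PCR, housekeeping-normalized; bidirectional fit vs DMSO baseline.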

[16] = read-out: Apoptosis regulator Bcl-2 (Homo sapiens) (UniProt P10415); assay: LTEA_HepaRG_BCL2: Life Technologies and Expression Analysis (LTEA) Assay for Bcl-2 gene using HepaRG (AID 2283475)
Outline: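 qRT-PCR read-out (Fluidigm TaqMan) of BCL2 transcript, normalised to three housekeeping genes, after 48 h chemical exposure of HepaRG cells; 8-point half-log series, top 100 uM, 0.5% DMSO vehicle. Gain or loss of signal fitted relative to DMSO baseline.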

[17] = read-out: Bcl-2 (BID) gene, BID (gene 637); assay: LTEA_HepaRG_BID: Life Technologies and Expression Analysis (LTEA) Assay for Bcl-2 (BID) gene using HepaRG (AID 2283476)
Outline: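 HepaRG, 48 h exposure, 8-pt half-log series, top 100 uM, 0.5% DMSO vehicle, duplicates. Readout: BID mRNA by TaqMan qRT-PCR; housekeeping-normalized; bidirectional curve fit vs DMSO baseline.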

Caspase-3 (Homo sapiens) = Caspase-3 (Homo sapiens) (UniProt P42574); assay: LTEA_HepaRG_CASP3: Life Technologies and Expression Analysis (LTEA) Assay for cysteine-aspartic acid protease (CASP3) using HepaRG (AID 2283477)
Chain of Caspase-3 (Homo sapiens) (P42574 whole entry, looked up): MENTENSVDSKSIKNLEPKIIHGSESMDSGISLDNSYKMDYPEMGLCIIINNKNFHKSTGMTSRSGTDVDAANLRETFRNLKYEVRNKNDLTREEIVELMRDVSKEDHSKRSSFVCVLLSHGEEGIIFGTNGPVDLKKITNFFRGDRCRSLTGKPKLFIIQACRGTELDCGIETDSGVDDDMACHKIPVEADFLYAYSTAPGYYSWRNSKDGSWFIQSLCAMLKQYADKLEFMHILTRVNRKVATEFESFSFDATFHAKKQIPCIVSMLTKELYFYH
Outline: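 HepaRG, 48 h exposure, 8 conc. (top 100 uM, half-log steps, duplicate), 0.5% DMSO vehicle; qRT-PCR of CASP3 transcript, housekeeping-normalised (ACTB/GAPDH/POLR2A); bidirectional curve fit vs DMSO baseline.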

[18] = read-out: Cytochrome P450 (CYP24A1), CYP24A1 (gene 1591); assay: LTEA_HepaRG_CYP24A1: Life Technologies and Expression Analysis (LTEA) Assay for Cytochrome P450 (CYP24A1) using HepaRG (AID 2283478)
Outline: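 qRT-PCR read-out: CYP24A1 transcript levels normalized to three housekeeping genes, bidirectional curve fits against 0.5% DMSO baseline. Human HepaRG cells treated 48 h with chemicals at eight concentrations from 100 uM in half-log steps.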

Measured: AC50

Chain of Broad substrate specificity ATP-binding cassette transporter ABCG2 (Homo sapiens) (Q9UNQ0 whole entry, looked up): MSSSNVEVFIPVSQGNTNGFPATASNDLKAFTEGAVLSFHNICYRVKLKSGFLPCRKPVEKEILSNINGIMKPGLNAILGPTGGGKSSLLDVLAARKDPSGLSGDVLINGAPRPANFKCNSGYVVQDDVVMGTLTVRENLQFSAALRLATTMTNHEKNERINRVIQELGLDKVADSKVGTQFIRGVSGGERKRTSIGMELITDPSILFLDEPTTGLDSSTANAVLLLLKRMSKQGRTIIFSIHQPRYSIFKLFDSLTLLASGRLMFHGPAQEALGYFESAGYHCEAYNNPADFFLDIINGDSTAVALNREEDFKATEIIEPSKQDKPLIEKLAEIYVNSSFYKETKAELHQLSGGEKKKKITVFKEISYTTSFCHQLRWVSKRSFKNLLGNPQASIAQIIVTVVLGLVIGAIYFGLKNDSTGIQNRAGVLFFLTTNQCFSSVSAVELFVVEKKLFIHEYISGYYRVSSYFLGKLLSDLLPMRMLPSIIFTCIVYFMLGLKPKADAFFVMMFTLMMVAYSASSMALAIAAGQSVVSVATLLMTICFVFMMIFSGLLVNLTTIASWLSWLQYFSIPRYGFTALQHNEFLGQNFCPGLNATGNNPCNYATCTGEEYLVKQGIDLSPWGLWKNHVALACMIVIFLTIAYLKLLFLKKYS
Chain of Apoptosis regulator Bcl-2 (Homo sapiens) (P10415 whole entry, looked up): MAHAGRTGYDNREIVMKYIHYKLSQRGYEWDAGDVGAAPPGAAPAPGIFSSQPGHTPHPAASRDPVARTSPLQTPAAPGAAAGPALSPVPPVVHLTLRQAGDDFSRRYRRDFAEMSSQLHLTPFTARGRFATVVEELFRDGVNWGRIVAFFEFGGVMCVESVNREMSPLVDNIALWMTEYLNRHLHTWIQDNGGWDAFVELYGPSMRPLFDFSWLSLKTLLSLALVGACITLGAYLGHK

CCCCC(CC)COC(=O)c1ccc(C(=O)OCC(CC)CCCC)cc1 (stereo unspecified)
inactive: all assays above

CC(C)=CCC/C(C)=C/CO
not listed: [18]
inactive: all other assays above

Nc1ccc(Nc2ccccc2)cc1
active: [3] 63.2 µM | [5] 69.2 µM | [10] 50 µM | [11] 11.9 µM | [14] 75.9 µM
not listed: Caspase-3 (Homo sapiens)
inactive: all other assays above

CCCCCCCCO
not listed: Caspase-3 (Homo sapiens)
inactive: all other assays above

CCCCCCCCCCCCc1ccccc1
inactive: all assays above

COCCOCCOCCOC
inactive: all assays above

CCC(C)(C)C(=O)O[C@H]1C[C@@H](C)C=C2C=C[C@H](C)[C@H](CC[C@@H]3C[C@@H](O)CC(=O)O3)[C@H]21
active: [2] 31.7 µM | [5] 50 µM | [8] 13.5 µM
not listed: [18]
inactive: all other assays above

Source: PubChem BioAssay (EPA / NIEHS)
